Experiment [1] can be described thus: qHTS assay to identify small molecule agonists of the estrogen related receptor (ERR) signaling pathway from Tox21 library (AID 1224849; calls by dose curve; further: nearly all actives have a fitted effect of over 15% in size). The note with it: ERR reporter cell line, ONE-Glo luciferase, 18 h; at 92.4 µM (top of the series) unless noted. The procedure, abridged:
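Six hours post-seeding at 37 C/5% CO2, ERR cells receive DMSO-solubilised compounds; after 18 h at 37 C, ONE-Glo reagent is applied and luminescence recorded.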
On the technique in general: qHTS replaces the single test concentration by a dilution series.

The nature of experiment [2]: A CellTox Green Cytotoxicity Assay to monitor cytotoxicity in HEK293 cells - 0 hour (AID 1224869). Further: nearly all actives have a fitted effect of over 50% in size. The method in brief: (§1)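 Seeding of HEK293 cells together with cytotoxicity dye preceded a 5 h incubation at 37 C/5% CO2. Test compounds in DMSO were then added and fluorescence monitored across 40 h.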
Experiment [3] can be described thus: qHTS RealTime-Glo MT Cell Viability Assay in HepG2 cells - 40 hour (AID 1224870). Further: nearly all actives have a fitted effect of over 50% in size. The procedure, abridged:
(§2)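 Real-time viability: cells seeded at 600 per well together with NanoLuc and cell-permeant prosubstrate, compounds added after 5 h incubation. Luminescence tracked at 0, 8, 16, 24, 32 and 40 h of exposure.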

The nature of experiment [4]: A CellTox Green Cytotoxicity Assay to monitor cytotoxicity in HEK293 cells - 40 hour (AID 1224871). Further: nearly all actives have a fitted effect of over 45% in size. Further: potency means the concentration at half of the fitted maximal effect. The method in brief:
as §1

A short description of experiment [5]: qHTS RealTime-Glo MT Cell Viability Assay in HepG2 cells - 8 hour (AID 1224873). Further: nearly all actives have a fitted effect of over 55% in size. Further: potency means the concentration at half of the fitted maximal effect. The procedure, abridged: as §2
A short description of experiment [6]: qHTS RealTime-Glo MT Cell Viability Assay in HepG2 cells - 32 hour (AID 1224877). Further: nearly all actives have a fitted effect of over 55% in size. Further: potency means the concentration at half of the fitted maximal effect. The method in brief:
(§3)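 HepG2 suspension premixed with RealTime-Glo reagents is plated at 600 cells per well and left 5 h at 37 C/5% CO2. Compounds in DMSO then go in, and bioluminescence reflecting viable cell number is recorded over 40 h.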

A short description of experiment [7]: qHTS assay to identify small molecule agonists of the hypoxia (HIF-1) signaling pathway (AID 1224846; active means well fitted activation curve with a large enough effect in the signal ratio in the repeat runs, not every such curve was filed as active; the % refers to the signal ratio). The procedure, abridged:
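Hypoxia-pathway activation was scored as increased beta-lactamase from an HRE-controlled reporter in ME-180 cells; plated at 2,000 cells per well with 0.5% dialyzed FBS, they were exposed 17 hrs to compounds and then given CCF4-AM.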

Experiment [8] is described as follows: qHTS RealTime-Glo MT Cell Viability Assay in HepG2 cells - 24 hour (AID 1224867). Further: nearly all actives have a fitted effect of over 50% in size. Further: potency means the concentration at half of the fitted maximal effect. The method in brief:
as §3

Experiment [9] in a line: qHTS RealTime-Glo MT Cell Viability Assay in HEK293 cells - 16 hour (AID 1224872). Further: nearly all actives have a fitted effect of over 50% in size. Further: potency means the concentration at half of the fitted maximal effect. The procedure, abridged:
(§4)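 Reads taken at 0, 8, 16, 24, 32 and 40 h from the same wells. HEK293 cells (600/well) carried RealTime-Glo reagents from seeding, with compound added after a 5 h settle at 37 C.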

Experiment [10] is described as follows: qHTS RealTime-Glo MT Cell Viability Assay in HEK293 cells - 40 hour (AID 1224874). Further: nearly all actives have a fitted effect of over 50% in size. Further: potency means the concentration at half of the fitted maximal effect. The settings on record: RealTime-Glo luminescence; max response: stronger effect = lower value. The method in brief: (§5)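 Tox21 screen in HEK293 using RealTime-Glo MT chemistry, with cells and reagent co-dispensed. Luminescence proportional to viable cell number was captured at intervals during 40 h compound exposure at 37 C.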

The nature of experiment [11]: A CellTox Green Cytotoxicity Assay to monitor cytotoxicity in HEK293 cells - 24 hour (AID 1224875). Further: nearly all actives have a fitted effect of over 45% in size. The procedure, abridged: as §1
Experiment [12] is described as follows: qHTS assay to identify small molecule agonists of the hypoxia (HIF-1) signaling pathway - cell viability counter screen (AID 1224844; calls by dose curve; further: nearly all actives have a fitted effect of over 50% in size). The method in brief: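 Multiplexed with the HRE beta-lactamase assay, this viability read used CellTiter-Glo luminescence (30 min, RT) on HRE-bla ME-180 cells treated 17 hrs with compounds in 0.5% dialyzed FBS medium.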
Experiment [13] in a line: qHTS assay to identify small molecule antagonists of the estrogen related receptor (ERR) signaling pathway from Tox21 library (AID 1224848). Further: nearly all actives have a fitted effect of over 50% in size. Further: potency means the concentration at half of the fitted maximal effect. The method in brief: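 Antagonist-mode screen of the Tox21 10K library in an NTP-provided ERR reporter cell line; 18 h compound exposure at 37 C, luminescence measured with ONE-Glo.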
Experiment [14] is described as follows: qHTS RealTime-Glo MT Cell Viability Assay in HEK293 cells - 32 hour (AID 1224868). Further: nearly all actives have a fitted effect of over 50% in size. Further: potency means the concentration at half of the fitted maximal effect. The method in brief:
as §4

A short description of experiment [15]: qHTS RealTime-Glo MT Cell Viability Assay in HEK293 cells - 0 hour (AID 1224880). Further: nearly all actives have a fitted effect of over 45% in size. Further: potency means the concentration at half of the fitted maximal effect. The method in brief:
as §5

Experiment [16] is described as follows: A CellTox Green Cytotoxicity Assay to monitor cytotoxicity in HepG2 cells - 16 hour (AID 1224876). Further: nearly all actives have a fitted effect of over 45% in size. Further: potency means the concentration at half of the fitted maximal effect. The procedure, abridged: (§6)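 Nonlytic assay: viable cells exclude the dye, so fluorescence scales with cell death. HepG2 at 600 cells/well, compounds added after 5 h, signal read across 40 h.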
Experiment [17] in a line: A CellTox Green Cytotoxicity Assay to monitor cytotoxicity in HepG2 cells - 24 hour (AID 1224878). Further: nearly all actives have a fitted effect of over 45% in size. Further: potency means the concentration at half of the fitted maximal effect. The method in brief: as §6
The nature of experiment [18]: A CellTox Green Cytotoxicity Assay to monitor cytotoxicity in HepG2 cells - 40 hour (AID 1224879). Further: nearly all actives have a fitted effect of over 40% in size. Further: potency means the concentration at half of the fitted maximal effect. The procedure, abridged:
as §6

Experiment [19] in a line: qHTS assay to identify small molecule agonists of H2AX - cell viability counter screen (AID 1224847; calls by dose curve; further: nearly all actives have a fitted effect of over 30% in size; further: potency means the concentration at half of the fitted maximal effect). The method in brief:
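CHO-K1 cells plated overnight at 37C, then exposed 3 h at 37C to compounds at 15 concentrations (0.76% DMSO final). Viability by CellTiter-Glo luminescence after 30 min at room temperature.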

Experiment [20] is described as follows: qHTS assay to identify small molecule agonists of H2AX (AID 1224845; active means well fitted activation curve with a large enough effect in the signal ratio in the repeat runs, not every such curve was filed as active; the % refers to the signal ratio). The procedure, abridged: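 Phospho-H2AX Ser139 measured by HTRF (ex 320 nm; em 665 and 620 nm) after 24 hr antibody incubation. Compounds, 15 concentrations, 0.76% DMSO, were applied to CHO-K1 cells for 3hr at 37C before lysis.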

Values without a mark were called inactive. Results filed as inconclusive are left out. The source made the active and inactive calls. Unless noted, the call rests on the fitted dose curve; in most records, active means well fitted curve in the direction sought with a large enough effect in the repeat runs; inconclusive means weak or mixed curves; inactive means no such curve, though single readings can be large; an effect the other way counts as inactive or inconclusive.
On the % scale 0 is the no-effect control and ±100 the full control effect.

For `CCCCCCCCCCCCN1CCCCCC1=O`, in experiment [1], the activity change, positive = activation is -23.3%. The Potency result in experiment [2], in [3], in experiment [4], in experiment [5] and in experiment [6] was “inactive” each time.

For the molecule `CCOC(=O)C1=C[C@]2(CC)CCCN3CCc4c(n1c1ccccc41)[C@@H]32`, the Potency entry in experiment [7], in experiment [8], in experiment [2], in experiment [3], in experiment [4] and in [9] was “inactive” each time. For the same molecule, the Potency result in experiment [5], in [11] and in [6] was “inactive” throughout. Further, in [10], the max response was -21.2%.

As for `COC(=O)C1=C(C)NC(COC(N)=O)=C(C(=O)OC(C)C)C1c1cccc(Cl)c1Cl` (centres undefined), the Potency entry in experiment [12] and in experiment [4] was “inactive” each time. Moreover, the Potency in [13] is 26.6 µM (active); in experiment [8] it was 23.9 µM (active); in [14] it was 26.8 µM (active); in experiment [9], 26.8 µM (active); in [5], 23.9 µM (active); in experiment [10], 26.8 µM (active). The Potency in [6] was 19 µM (active); in [15], 2.68 µM (active). In addition, in [1], the activity change, positive = activation is -36.5% [at 42.5 µM].

Consider `CCOC(=O)NCCOc1ccc(Oc2ccccc2)cc1`, for which the Potency result in experiment [12], in experiment [8], in experiment [2], in [3], in experiment [16] and in experiment [6] was “inactive” throughout. Moreover, the Potency entry in experiment [17], in [18] and in experiment [15] was “inactive” in each case. Besides, the Potency in experiment [13] is 19.3 µM (active); in experiment [14], 21.9 µM (active); in experiment [10], 21.9 µM (active). Further, in [1], the activity change, positive = activation is -42.2%.

With `CCN(CC)c1ccc(C(=C2C=CC(=[N+](CC)CC)C=C2)c2cc(S(=O)(=O)O)ccc2S(=O)(=O)[O-])cc1`, the Potency entry in experiment [7], in experiment [8], in experiment [14], in experiment [2], in [3] and in [5] was “inactive” in each case. The Potency result in experiment [11], in experiment [16], in [6], in [17], in experiment [18] and in experiment [15] was “inactive” throughout. Also, the results for the Potency in [19] and in experiment [13] were 22 µM (active) and 11.9 µM (active), respectively. The activity change, positive = activation in experiment [1] was -45.9% [at 42.5 µM]. Moreover, the max response in experiment [10] is 0.738%.

As to `CC(=O)c1ccc2c(c1)N(CCCN1CCC(CCO)CC1)c1ccccc1S2`, the Potency result in experiment [19], in [8], in experiment [2], in [3], in experiment [5] and in [11] was “inactive” in each case. For the same molecule, the Potency entry in experiment [6] and in [15] was “inactive” throughout. For the same molecule, the Potency in experiment [14] was 21.3 µM (active); in experiment [4], 23.9 µM (active); in experiment [10], 21.3 µM (active); in [16] it was 21.3 µM (active); in [17], 23.9 µM (active); in [18] it was 23.9 µM (active).

In the case of `O=C(O)c1ccc(-n2nc(-c3ccccc3O)nc2-c2ccccc2O)cc1`, the Potency result in [12], in [8], in [2], in experiment [3], in experiment [5] and in experiment [11] was “inactive” throughout. The Potency result in experiment [16], in experiment [6], in experiment [17], in experiment [18] and in experiment [15] was “inactive” in each case. The Potency in experiment [13] was 21.1 µM (active). Further, in [1], the activity change, positive = activation is -48.9% [at 42.5 µM].

`CN(C)CCOC(c1ccccc1)c1ccc(Br)cc1` (centres undefined): the Potency entry in experiment [20], in experiment [7], in [19], in experiment [13], in experiment [8] and in experiment [2] was “inactive” in each case. Moreover, the Potency result in experiment [3], in experiment [4], in [9], in [5], in experiment [11] and in experiment [6] was “inactive” throughout. The Potency entry in experiment [15] was “inactive”. Also, the activity change, positive = activation in [1] was -2.31% [at 42.5 µM]. For the same molecule, the Potency in experiment [17] and in experiment [18] was 23.9 µM (active) in each case.

The record behind these values is PubChem BioAssay (Tox21).
